Reference: the supplement of paper PMC9446081
Among all 39,000 compounds or so, about 220 (0.56%) showed activity. What follows is part of a selection rich in actives, with near analogues and random picks from the rest. Unmarked numbers belong to inactive results.

system: Escherichia coli K-12 BW25113; test: relative growth (OD600 normalised to plate interquartile mean) (fraction); higher = less growth inhibition, active = 0.2 or less; settings: 50 µM; LB; incubation time: overnight (16-24 h)
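Also: Wild-type cells incubated without shaking, value is the mean of two biological replicates.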

Compound | relative growth
Clc1nc(-c2ccccn2)nc2scc(-c3ccccc3)c12 | 0.979
CCn1cc(C(=O)O)c(=O)c2cc(F)c(N3CCN(C)CC3)cc21.CS(=O)(=O)O | 0.0455 (active)
O=c1[nH]c(=O)n([C@H]2C[C@H](O)[C@@H](CO)O2)cc1CO | 1.04
C[C@@H]1CCCCO[C@@H](CN(C)C(=O)C2CCCCC2)[C@H](C)CN([C@H](C)CO)C(=O)c2cc(NS(=O)(=O)c3ccccc3)ccc2O1 | 0.989
CO/N=C1\CN(c2nc3c(cc2F)c(=O)c(C(=O)O)cn3C2CC2)C[C@@H]1CN | 0.154 (active)
C[C@@H]1CN([C@@H](C)CO)C(=O)c2cc(NS(=O)(=O)c3ccc(F)cc3)ccc2O[C@@H](C)CCCCO[C@H]1CN(C)Cc1ccccc1 | 0.979
COc1ccc(CN(C)C[C@@H]2Oc3c(NC(=O)c4cc(C)nn4C)cccc3C(=O)N([C@@H](C)CO)C[C@H]2C)cc1 | 0.957
CC1C(NC(=O)C(=NOC(C)(C)C(=O)O)c2csc(N)n2)C(=O)N1S(=O)(=O)O (centres undefined) | 0.0499 (active)
NC1CCN(Cc2ccccc2)CC1 | 1.09
Cc1noc(C)c1NC(=O)Nc1ccc2c(c1)CC(=O)N([C@@H](C)CO)C[C@H](C)[C@H](CN(C)S(=O)(=O)c1ccccc1)O2 | 0.971
CC(=O)N[C@H]1CC[C@@H](CCNC(=O)C2CC2)O[C@H]1CO | 0.943
Cc1ccc(S(=O)(=O)N(C)C[C@H]2Oc3c(NS(=O)(=O)c4cn(C)cn4)cccc3C(=O)N([C@@H](C)CO)C[C@@H]2C)cc1 | 0.959
CO[C@@H]1[C@@H](OC(=O)c2ccc(C)[nH]2)[C@@H](O)[C@@H](Oc2ccc3c(c2C)OC(=O)[C@H](NC(=O)c2[nH]cc(CC(=O)Nc4cc5ccc(O[C@@H]6OC(C)(C)[C@H](OC)[C@@H](OC(=O)c7ccc(C)[nH]7)[C@H]6O)c(C)c5oc4=O)c2C)C3)CC1(C)C | 0.0629 (active)
CC(C)(C)OC(=O)N1CCC(N)CC1 | 0.98
C[C@H]1CN([C@@H](C)CO)C(=O)c2cc(-c3ccncc3)cnc2O[C@H]1CN(C)S(=O)(=O)c1ccccc1 | 1.01
O=C([O-])C1=C(CSc2nnnn2CS(=O)(=O)[O-])CSC2C(NC(=O)C(O)c3ccccc3)C(=O)N12.[Na+].[Na+] (centres undefined) | 0.044 (active)
CC(C)NC(=O)N(C)C[C@@H]1Oc2c(NC(=O)C3CCOCC3)cccc2C(=O)N([C@@H](C)CO)C[C@H]1C | 0.977
O=C(Oc1ccc(Cl)cc1)c1sc2ccccc2c1Cl | 1.05

Compound | relative growth
Cn1nnnc1SCC1=C(C(=O)[O-])N2C(=O)C(NC(=O)C(OC=O)c3ccccc3)C2SC1.[Na+] (centres undefined) | 0.365
Cc1cc(=S)oc2ccccc12 | 0.943
Cc1cc(C(=O)Nc2cccc3c2O[C@@H](CN(C)S(=O)(=O)c2ccccc2)[C@H](C)CN([C@@H](C)CO)C3=O)n(C)n1 | 1.01
O=C(O)c1cccc(-c2ccco2)c1 | 1.01
COc1cc(Cc2cnc(N)nc2N)cc(OC)c1OC | 0.044 (active)
Cc1cc(-c2ccccc2)nc(-c2ccccc2)c1C | 0.937
Nc1c2c(nc3ccccc13)CCCC2 | 0.985
C[C@H]1CCCCO[C@H](CN(C)Cc2ccccc2)[C@@H](C)CN([C@@H](C)CO)C(=O)c2cc(NC(=O)Nc3cccc4ccccc34)ccc2O1 | 0.996
O=C1C=CC(=O)N1 | 0.0291 (active)
Cc1cn([C@@H]2C[C@H](O)[C@@H](CO)O2)c(=O)[nH]c1=O | 0.988
C[C@@H]1CN([C@H](C)CO)C(=O)c2cc(NC(=O)C3CCCCC3)ccc2O[C@@H](C)CCCCO[C@@H]1CN(C)S(=O)(=O)c1cccs1 | 0.933
O=C1C[C@]2(c3ccc([N+](=O)[O-])cc3)C(=O)N(C3CC3)c3cc(CO)ccc3[C@H]2N1CC12CC3CC(CC(C3)C1)C2 | 1.01
CO[C@H]1CN(C)C(=O)c2ccc(NS(C)(=O)=O)cc2OC[C@H](C)N(C(=O)C2CCCCC2)C[C@@H]1C | 0.962
CO/N=C(\C(=O)N[C@@H]1C(=O)N2C(C(=O)O)=C(C[N+]3(C)CCCC3)CS[C@H]12)c1csc(N)n1 | 0.0339 (active)
C[C@@H]1CCCCO[C@@H](CN(C)CC2CCCCC2)[C@@H](C)CN([C@H](C)CO)C(=O)c2cc(N(C)C)ccc2O1 | 1
C[C@@H]1CN([C@H](C)CO)C(=O)c2cc(NC(=O)NC3CCCCC3)ccc2O[C@@H](C)CCCCO[C@H]1CN(C)Cc1ccncc1 | 1.02
C[C@@H]1CN([C@@H](C)CO)C(=O)c2cc(NC(=O)Nc3ccc(C(F)(F)F)cc3)ccc2O[C@@H]1CN(C)S(=O)(=O)c1ccc(Cl)cc1 | 1.04
